In the OligoGym collection:

The sequences below were run against CBX5 (assay: pooled miR-30 sensor sort-seq; sequence = guide strand). Conditions: shRNA.

First: TTACTTTCTGACTTCTCCCTGG
Second: TTAGATTTGATGTCATCGGCAC
The sensor-assay potency score (higher = more potent) of the first is lower: 0.106 for the first, 0.364 for the second.

First: TTAAATCACCACAGGAATCTGT
Second: TAAAATGCTATCACAATTTGTG
The sensor-assay potency score (higher = more potent) of the first is higher: -0.0279 for the first, -0.0381 for the second.

First: TTAGGAACATTAAATCACCACA
Second: TAGATATTCCACTTGTCCCTTA
The sensor-assay potency score (higher = more potent) of the first is lower: -0.835 for the first, 0.296 for the second.

First: TTTAGATTTGATGTCATCGGCA
Second: TAAATTCAGAAATTAGCTCAGG
The sensor-assay potency score (higher = more potent) of the first is higher: -0.103 for the first, -0.159 for the second.

Going from TATACTTTTTCATAAATTCAGA to TCACATTAGCTTCTTTTGCAAG, the sensor-assay potency score (higher = more potent) rises from -1.38 to -1.01.

Compared with TTTTAGATTTGATGTCATCGGC, TTTGATGTCATCGGCACTGTTT is lower in sensor-assay potency score (higher = more potent): -0.344 for the first, -0.553 for the second.

What follows are sequences tested against CBX7 in the same assay as above. Conditions: shRNA.

Compared with TCGATGGCTGTGGCTCTCCAGG, TACTCGACTTTACCCTTCCGCA is higher in sensor-assay potency score (higher = more potent): -1.84 for the first, -1.36 for the second.

First: ATACTCGACTTTACCCTTCCGC
Second: TTCTTTGAAAGTGACCAGGAAG
The sensor-assay potency score (higher = more potent) of the first is higher: -0.334 for the first, -1.2 for the second.

Going from ATACATCACACAACTTAGCAGA to TAGAGGAGAATGATAATGGTGG, the sensor-assay potency score (higher = more potent) rises from -0.583 to 0.263.

First: TAGTTCTTTGAAAGTGACCAGG
Second: TTTAACTCCCAGAACCAGCTGC
The sensor-assay potency score (higher = more potent) of the first is lower: -0.792 for the first, 0.312 for the second.

Going from TGTACTTTGGGGGCCATCCTTT to TCGTAGGCCATGACGAGGCGGG, the sensor-assay potency score (higher = more potent) rises from -1.24 to -0.996.

Going from TTCCGCACGCGCTTCTTCCGGA to TCCACTTCACCAGATACTCGAC, the sensor-assay potency score (higher = more potent) falls from -0.445 to -1.35.
